PubChem BioAssay (NCATS)
Records with an inconclusive call do not appear. Values without a mark were called inactive. Activity calls are given as the source filed them. The call rests on the fitted dose curve; in most records, active means well fitted cell-killing curve with a large enough effect; inconclusive means small, poorly fitted or top-dose-only effect, or effect the other way; inactive means no such curve, though single readings can be large or run the other way.

Assay: Quantitative High-Throughput drug screen in 47 multiple myeloma cell lines against the NCATS MIPE library collection: INA6_PLB cell viability assay (AID 1918965; further: nearly all actives have a fitted effect of over 55% in size)
Conditions: INA6 myeloma viability, CellTiter-Glo ATP luminescence, 48 h; series mostly up to 45.8 µM; viability (% of control): at the top concentration
Method in brief: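 Myeloma cell lines, 500 cells per well, exposed to MIPE 4.0 library compounds for 48 h at 37C, 5% CO2. Viability from ATP by CellTiter-Glo luminescence; normalised to DMSO (100%) and media-only (0%) wells.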
Potency means the concentration at half of the fitted maximal effect.

Row | Structure (SMILES) | Potency | viability (% of control)
1 | Nc1nc(N)c(N=O)c(OCC2CCCCC2)n1 | 5.26 µM (active) | 
2 | N=C(N=C(N)N)N1CCOCC1 |  | 157%
3 | O=C(c1ccccc1)c1ccc2n1CCC2C(=O)O (stereo unspecified) | 10.5 µM (active) | 
4 | Cc1cc(O)c2c(c1)C(=O)c1cc(O)cc(O)c1C2=O |  | 172%
5 | Nc1ccc(S(N)(=O)=O)cc1 |  | 157%
6 | O=C(NCC1CCCCN1)c1cc(OCC(F)(F)F)ccc1OCC(F)(F)F (stereo unspecified) | 13.2 µM (active) | 
7 | Cc1cc(=O)oc2cc(O)ccc12 |  | 111%
8 | NC(=O)Cc1cccc(C(=O)c2ccccc2)c1N |  | 184%
9 | COC(=O)C1=C(C)NC(C)=C(C(=O)OC(C)C)C1c1cccc2nonc12 (stereo unspecified) | 26.4 µM (active) | 
10 | COc1ccc(C2(C#N)CCC(C(=O)O)CC2)cc1OC1CCCC1 (stereo unspecified) | 18.7 µM (active) | 
11 | Cc1cc(C2CCCCC2)n(O)c(=O)c1 | 6.62 µM (active) | 
12 | CC1(C)C(=O)N(CCN2CCC(C(=O)c3ccc(F)cc3)CC2)c2ccccc21 | 1.66 µM (active) | 
13 | COCCCOc1ccnc(CS(=O)c2nc3ccccc3[nH]2)c1C (stereo unspecified) |  | 127%
14 | O=C(NOCC1CC1)c1ccc(F)c(F)c1Nc1ccc(I)cc1Cl | 9.35 µM (active) | 
15 | O=C(O)c1cccc(-c2noc(-c3ccccc3F)n2)c1 | 23.5 µM (active) | 
16 | CN(C)c1ccc(O)c2c1C[C@H]1C[C@H]3[C@H](N(C)C)C(=O)C(C(N)=O)=C(O)[C@@]3(O)C(=O)C1=C2O | 13.2 µM (active) | 
